Data on 31 compounds can be found in PubChem BioAssay (EPA / NIEHS).

Structures are written as SMILES. Records with an inconclusive call do not appear. Calls of active or inactive are those of the source. How the source made its calls, unless noted: active means hit-call score of the fitted dose curve at least 0.9, where 1 is the maximum; inactive means score below 0.9.

Chain of Ratio of Nucleoli Translocation and Cytoplasm, AR (gene 367) (P10275 whole entry, looked up): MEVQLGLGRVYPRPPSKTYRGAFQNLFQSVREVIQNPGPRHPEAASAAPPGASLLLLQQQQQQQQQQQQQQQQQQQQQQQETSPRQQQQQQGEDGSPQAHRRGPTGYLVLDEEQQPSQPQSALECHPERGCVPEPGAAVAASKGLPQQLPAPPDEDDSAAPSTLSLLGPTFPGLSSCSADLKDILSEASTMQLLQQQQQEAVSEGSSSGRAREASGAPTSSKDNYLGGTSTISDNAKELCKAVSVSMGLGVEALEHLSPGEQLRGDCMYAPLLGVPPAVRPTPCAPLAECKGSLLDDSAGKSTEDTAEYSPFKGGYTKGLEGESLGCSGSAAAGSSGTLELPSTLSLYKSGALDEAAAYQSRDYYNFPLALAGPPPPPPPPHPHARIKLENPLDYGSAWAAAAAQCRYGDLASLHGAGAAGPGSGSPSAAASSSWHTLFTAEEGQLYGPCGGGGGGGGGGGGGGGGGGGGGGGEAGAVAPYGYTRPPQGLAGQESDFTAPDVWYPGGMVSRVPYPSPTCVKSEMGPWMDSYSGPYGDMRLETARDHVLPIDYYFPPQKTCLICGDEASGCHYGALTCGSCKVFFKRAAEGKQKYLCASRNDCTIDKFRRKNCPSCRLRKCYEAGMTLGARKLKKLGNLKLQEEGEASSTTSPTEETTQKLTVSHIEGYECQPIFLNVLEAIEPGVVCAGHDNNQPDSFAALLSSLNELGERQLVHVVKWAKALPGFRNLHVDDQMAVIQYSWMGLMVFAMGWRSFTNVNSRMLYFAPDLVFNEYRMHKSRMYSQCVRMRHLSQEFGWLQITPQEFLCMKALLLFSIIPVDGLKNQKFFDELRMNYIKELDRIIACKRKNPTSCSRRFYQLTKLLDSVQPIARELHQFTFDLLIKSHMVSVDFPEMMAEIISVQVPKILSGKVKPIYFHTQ

One experiment has as its target Ratio of Nucleoli Translocation and Cytoplasm, AR (gene 367) (UniProt P10275). The experiment can be described thus: UPITT_HCI_U2OS_AR_TIF2_Nucleoli_Cytoplasm_Ratio_Agonist: University of Pittsburgh U2OS Androgen Receptor-Transcriptional Intermediary Factor 2 (AR-TIF2) Agonism High Content Imaging Assay for Ratio of Nucleoli Translocation and Cytoplasm (AID 2284000; active means hit-call score of the fitted dose curve at least 0.9, where 1 is the maximum;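 further: hits raise the red nucleolar to cytoplasm ratio above vehicle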).
Settings: not given
The essentials: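 Read-out first: nucleolar-to-cytoplasm ratio of red (AR-RFP) signal, quantified by high-content imaging in U2OS cells co-expressing TIF2-GFP. Activity is scored as signal increase over DMSO. Single-point screening used 20 uM final (0.2% DMSO).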
As to `O=C1c2ccccc2C(=O)C1C(=O)C(c1ccccc1)c1ccc(Cl)cc1` (stereo not drawn), the result was inactive.
As to `COCCl`, the result was inactive.
As to `CC(C)N(C(=O)CCl)c1ccccc1`, the outcome was inactive.
For `Cc1cc(Cl)ccc1OCCCC(=O)O`, the result was inactive.
The same measure, in the same setting: then `CCOP(=S)(OCC)OP(=S)(OCC)OCC`, with “inactive”.
In the case of `O=C(NC(=O)c1c(F)cccc1F)Nc1cc(Cl)c(OC(F)(F)C(F)C(F)(F)F)cc1Cl` (stereo not drawn), the result was inactive.
Consider `OC(Cc1ccccc1Cl)(Cn1[nH]cnc1=S)C1(Cl)CC1` (stereo not drawn), for which the outcome was inactive.
Regarding `C=CC(Cl)CCl` (stereo not drawn), the outcome was inactive.
Consider `CC(=Cc1ccccc1)[N+](=O)[O-]`, for which the outcome was inactive.
With `O=C(CCl)Nc1ccccc1`, the result was inactive.
Same read-out and setting: to `CNC(=O)O/N=C/C(C)(C)S(C)(=O)=O` belongs “inactive”; to `O=C(N[C@H]1CN2CCC1CC2)c1ccc2c(c1)OCCO2`, “inactive”.
As a reminder, the AC50 is the concentration giving half of the maximal activity seen. For `O=[N+]([O-])c1ccc(Cl)c([N+](=O)[O-])c1`, the concentration at half-maximal activity (AC50) is 13.1 µM (active).
For `O=C(O)COc1cc(Cl)c(Cl)cc1Cl`, the outcome was inactive.

Tested on in the next experiment: not listed separately
The experiment can be described thus: CCTE_Simmons_MITO_max_resp_rate: CCTE's HepG2 Seahorse XF Respirometric Screening Assay at Maximal Respiratory State [uncoupled], Simmons Lab (AID 2284002). The conditions noted are these: actives raise or lower the signal. Put shortly: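 HepG2 oxygen consumption measured on Seahorse XF after FCCP uncoupling, following test compound injection; 7 concentrations from 125 nM to 100 uM final. Readings every 6 min over 72 min, three biological replicates; bidirectional fit versus DMSO.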
In the case of `Oc1c(Cl)cc(Cl)cc1Cl`, the result was inactive.
Consider `Oc1cc(Cl)c(Cl)cc1Cl`, for which the concentration at half-maximal activity (AC50) was 75.4 µM (active).
As to `O=C(O)C1(c2ccc3c(c2)OC[C@H](Cc2ccc(-c4ccccc4)cc2)[C@H]3O)CCCC1`, the AC50 is 8.48 µM (active).

Tested on in a further experiment: not listed separately
The experiment can be described thus: CCTE_Simmons_MITO_inhib_resp_rate: CCTE's HepG2 Seahorse XF Respirometric Screening Assay at Inhibited Respiratory State [full ETC block], Simmons Lab (AID 2284006). The conditions noted are these: actives raise or lower the signal. The essentials:
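HepG2 oxygen consumption was measured by Seahorse XF after compound, FCCP, then rotenone/antimycin A injections. Seven concentrations from 125 nM to 100 uM (final) were tested, with 6-min kinetic reads over 72 minutes. Inhibited-state OCR was fitted bidirectionally against DMSO.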
As to `Oc1c(Cl)cc(Cl)cc1Cl`, the compound was called inactive.
Turning to `Oc1cc(Cl)c(Cl)cc1Cl`, the compound was classed as inactive.
Turning to `O=C(O)C1(c2ccc3c(c2)OC[C@H](Cc2ccc(-c4ccccc4)cc2)[C@H]3O)CCCC1`, the call was inactive.

Tested on in the next experiment: not listed separately
The experiment can be described thus: CCTE_Simmons_MITO_viability: CellTiter-Glo Viability Assessment for CCTE's HepG2 Seahorse XF Respirometric Screening Assay [post-hoc], Simmons Lab (AID 2284007; active means hit-call score of the fitted dose curve at least 0.9, where 1 is the maximum).
Settings: not given
Put shortly: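 HepG2 cells exposed 90 min to 7 concentrations from 125 nM to 100 uM final, then ATP measured by luciferase luminescence. Three biological replicates per concentration; DMSO vehicle; dichlone control at 10 nM–100 uM.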
As for `Oc1c(Cl)cc(Cl)cc1Cl`, the outcome was inactive.
As for `Oc1cc(Cl)c(Cl)cc1Cl`, the result was inactive.
Turning to `O=C(O)C1(c2ccc3c(c2)OC[C@H](Cc2ccc(-c4ccccc4)cc2)[C@H]3O)CCCC1`, the call was inactive.

Tested on in the next experiment: not listed separately
The experiment can be described thus: CCTE_Shafer_MEA_acute_spike_number: CCTE's Neural Acute Assay for Total Number of Spikes, Shafer Lab (AID 2284008).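 On AC50: curve fitted for decrease in spike count so AC50 reflects inhibitors.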
Settings: not given
Put shortly:
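Rat primary cortical neurons on 48-well MEA plates, DIV 13 or 15, at 37 C. 40 min baseline then 40 min with compound (0.03-40 uM); spikes detected at 8x rms noise, expressed as percent change from baseline.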
As for `Oc1ccc(Cc2ccc(O)cc2)cc1`, the AC50 was 0.00454 µM (active).
As for `Cc1ccccc1OP(=O)(Oc1ccccc1C)Oc1ccccc1C`, the half-maximal activity concentration (AC50) was 25.4 µM (active).
Still for that read-out and setting: to `CC1(C)[C@H](C(=O)O[C@H](C#N)c2cccc(Oc3ccccc3)c2)[C@@H]1/C=C(\Cl)C(F)(F)F` belongs 1.18 µM (active); to `Oc1cc(Cl)c(Cl)cc1Cl`, 36.3 µM (active).
Regarding `OCCCCO`, the outcome was inactive.
Take `N#Cc1cccnc1`: the compound was classed as inactive.
`CCCCOC(=O)COC(=O)c1ccccc1C(=O)OCCCC`: the concentration at half-maximal activity (AC50) is 0.0196 µM (active).
As to `O=C(Cc1ccccc1)OCCc1ccccc1`, the concentration at half-maximal activity (AC50) is 0.003 µM (active).
For the compound `CS(=O)(=O)c1ccc(C(=O)C2C(=O)CCCC2=O)c(Cl)c1COCC(F)(F)F`, the call was inactive.
Consider `CC(C)[C@@H](Nc1ccc(C(F)(F)F)cc1Cl)C(=O)OC(C#N)c1cccc(Oc2ccccc2)c1` (stereo partly drawn), for which the AC50 was 0.936 µM (active).
As for `CN(C)C(=S)S`, the compound was called inactive.
For `Cc1cc(C(F)(C(F)(F)F)C(F)(F)F)ccc1NC(=O)c1cccc(I)c1C(=O)NC(C)(C)CS(C)(=O)=O`, the concentration at half-maximal activity (AC50) was 1.68 µM (active).
On to `CCCCCCCCCCCCc1cccc(S(=O)(=O)O)c1`, for which the compound was classed as inactive.
Turning to `CC(C)(C)c1ccccc1O`, the concentration at half-maximal activity (AC50) was 4.82 µM (active).
`Clc1cccc(Cl)c1Cl`: the result was inactive.
